# The list is not random: actives were taken first. Their share in the collection is about 1.8%.
# Mot1-301 SUMO: SUMOylation pathway inhibition by Mot1-301 growth rescue; S. cerevisiae Mot1-301 growth rescue, ATP luminescence, 38.5C; percent above DMSO median, 100 means doubled; growth rescue, % at 18.8 µM; 320,000 compounds, 1% hits; AID 2716;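 active means every valid replicate shows activation above 250% relative to neutral control wells; inactive means the rest, any valid replicate at or below 250%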;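 further: OY570 slx delta 5 strain wells were the positive control but not used for scaling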
# NALP3 yeast inh: inhibitors of NALP3 inflammasome in yeast; Yeast reconstituted NLRP3/ASC/caspase-1, beta-gal luminescence, 24 h; inhibition, % at 10 µM; 330,000 compounds, 0.39% hits;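 active means inhibition of 50% or more; inactive means inhibition below 50%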;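 further: plate controls were induced DMSO wells for no effect and uninduced yeast grown without galactose for full effect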
# PolyA inhibitor: blocks polyadenylation in yeast reporter cells. S. cerevisiae SKY197-pL101 polyadenylation reporter, beta-gal luminescence; efflux-impaired pdr1/pdr3 knockout yeast; score 100 = 6 SD above DMSO. activity score, % at 12 µM. 300,000 compounds, 0.02% hits. AID 1875;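 active means lowest replicate activity score at least 50, where 100 means six control SD above control mean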;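 further: yeast exposed to compound for 9 h at 30 °C; higher score means more reporter readthrough which indicates perturbed polyadenylation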
# NALP1 yeast inh: blocks the NALP1 inflammasome reconstituted in yeast. S. cerevisiae NALP1/ASC/caspase-1 growth, X-gal OD620, 72 h. inhibition, % at 10 µM. 280,000 compounds, 0.61% hits. AID 2071; in the data active means inhibition mostly above about 24%, no sharp cut-off; inactive means mostly below about 32%
# Yeast Mot1 SUMO: SUMO pathway inhibitors in yeast Mot1-301 growth | 2,300 tested, under 10 active | shares compounds with Mot1-301 SUMO | growth activity, percent, % at 42 µM | S. cerevisiae Mot1-301 galactose growth, ATP luminescence, 24 h; -100 = growth of slx-deleted rescue strain;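 active means Signal drops as the depositor expects, and the fitted half-maximal dose is no more than ten times the top valid tested dose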;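 further: more negative values mean stronger growth rescue toward the control strain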
# * = called active by the depositor; ? = inconclusive; . = no result given; + = active, no number; [ ] = dose if it differs, or a comment.
SMILES,Mot1-301 SUMO,NALP3 yeast inh,PolyA inhibitor,NALP1 yeast inh,Yeast Mot1 SUMO
CC(=O)Nc1nonc1-c1nc2ccccc2n1N(C(C)=O)C(C)=O,-5.8,-5.8,.,23.2,.
O=C(COC(=O)CSc1ccc([N+](=O)[O-])cc1)NC1CCCCCCC1,460.5*,-5.2,-4.0,.,0.4
CCN(CC)c1ccc(Nc2cc3n(c(=O)n2)CCc2cc(OC)c(OC)cc2-3)cc1,+,22.4,-4.8,9.7,0.3
O=C(O)c1cccc(NC(=O)c2cccc(S(=O)(=O)Nc3cccc([N+](=O)[O-])c3)c2)c1,418.8*,7.1,-4.1,11.9,1.5
O=C(NC1CCCCCC1)C1CCN(S(=O)(=O)c2cccc3cccnc23)CC1,561.1*,-0.7,-6.9,1.6,0.7
CCCCSc1nc2c(c(C(F)(F)F)c1C#N)CCC2,-6.1,3.6,7.1,-1.7,.
Cc1sc2ncn(C(C)C(=O)OC3CCCCC3)c(=O)c2c1C (stereo unspecified),379.3*,29.1,?,26.4,0.2
CN(C(=O)COC(=O)Cc1ccc(Cl)cc1)C1CCCCC1,13.4,19.3,.,.,.
Cc1cccc(OCC(O)CN2C(C)(C)CC(O)CC2(C)C)c1 (stereo unspecified),571.0*,-1.1,25.6,.,0.3
CC(C)Sc1nnc(SCC(=O)NCCCN2CCCC2=O)s1,54.9,8.7,.,.,.
CN(CC(=O)Nc1ccccc1C(F)(F)F)C(=O)C1CC1,11.7,10.0,.,.,.
Cn1ncc(C#N)c1NC(=O)C1CC(c2ccc(Cl)c(Cl)c2)=NO1 (stereo unspecified),-12.7,-13.8,11.7,-1.6,.
CCOc1ccc(-c2nnc(SCC(=O)N3CCOCC3)o2)cc1,-5.9,16.3,-10.7,-6.7,.
CCOC(=O)N1CCN(C(=O)c2ccc(OC)c(OC)c2)CC1,+,1.3,8.0,-22.5,0.8
Cc1cc(C(=O)OCC(=O)Nc2cc(S(=O)(=O)N(C)C)ccc2C)c2ccccc2n1,-1.8,7.9,11.0,9.9,.
COc1ccc(NC(=O)COc2cc(C)cc(C)c2)cc1S(=O)(=O)N1CCCCC1,530.0*,14.5,1.9,.,1.1
COc1cc(C)ccc1OCCCOc1ccccc1Br,+,19.3,-25.7,13.4,0.3
CCCCCCCN1C(Nc2ccccc2)=NC[C@@H]1CC(C)C,610.7*,25.6,-17.2,-69.1,-1.0[21 µM]
COc1ccc(CC(=O)Nc2cccc(-c3nnc(-c4ccco4)o3)c2)cc1,150.5,18.0,-7.4,0.2,.
CN(C)S(=O)(=O)c1cccc(NC(=O)C(c2ccccc2)c2ccccc2)c1,403.9*,17.5,-6.3,-0.2,0.1
Cc1cc(C(=O)OCC(=O)Nc2cccc(S(N)(=O)=O)c2)c2ccccc2n1,646.7*,-0.1,2.7,18.2,0.0
CCOc1cc(-c2sc(Nc3ccccc3)n[n+]2-c2ccc(F)cc2)ccc1OC,424.4,2.2,6.5,15.6,.
Cc1cc(CNC(=O)C2CCC(=O)N(Cc3cccc(C(F)(F)F)c3)C2)no1 (stereo unspecified),-18.8,13.5,-2.3,4.7,.
COc1ccc(S(=O)(=O)NCC(=O)N(CC(=O)NCc2ccco2)Cc2ccccc2)cc1,642.2*,8.5,-1.3,15.8,0.3
Cc1cc(NC(=O)CSc2ccccn2)no1,0.8,16.7,0.1,17.3,.
SMILES,Mot1-301 SUMO,NALP3 yeast inh,PolyA inhibitor,NALP1 yeast inh,Yeast Mot1 SUMO
Cc1onc(-c2ccccc2Cl)c1C(=O)OCc1cnc(Cl)s1,-4.7,9.9,-22.5,9.3,.
O=C1Nc2ccc(Br)cc2C1(O)c1ccccc1 (stereo unspecified),-17.6,14.9,-4.9,-1.2,.
Cc1cc([N+](=O)[O-])ccc1NCc1ccccc1[N+](=O)[O-],-2.9,11.4,23.9,4.8,.
Cc1cc(=O)oc2ccc(OC(=O)CC(C)C)cc12,810.2*,-1.3,-5.5,0.6,0.0
Cc1nnc(-c2ccccc2)c(=O)n1/N=C/c1c(O)ccc2ccccc12,-15.3,-0.7,-0.5,7.7,.
N#CC(C#N)=c1ccc2c(c1)N1C3=C(CCCC3)CC3CCCCC31N=2 (stereo unspecified),-16.0,30.5,-9.8,53.3,.
COc1ccccc1C(=O)CSc1n[nH]c(N)n1,.,10.3,2.6,12.3,.
Cc1ccc(NC2=C(Cl)C(=O)OC2OC(=O)c2ccco2)cc1C (stereo unspecified),144.4,6.9,19.5,32.7,.
CCC(C)[C@H](NC(=O)CCn1nnc2ccccc2c1=O)C(=O)O (stereo partly specified),2.4,20.3,24.6,29.3,.

# Compound activity: PubChem, several laboratories
